From the supplement of paper PMC8007513
Structures can show the parent of a compound that is named as a salt. ± gives the standard error. Hit rate of the full screen: of about 1,300 compounds, about 130 (10%) showed an effect of 50% or more. The list comes from a sample in which strong results are over-represented; it also holds similar structures and randomly drawn compounds.

Test system: Trichoderma virens ATCC 9645
Experiment: growth yield (OD600) with compound + IPBC relative to untreated control; higher = less growth inhibition
Details: compound concentration: 100 uM, IPBC concentration: 200 ng/ml
Method in brief: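 Library compounds (100 μM final), with or without a co-applied biocide (200 ng ml^−1), were added to 100 μl aliquots of Trichoderma virens ATCC 9645 spores at 15,000 spores ml^−1 in potato dextrose broth. Cultures were grown at 30 °C in 96-well plates, and OD600 was measured at 40 h and 72 h. Each growth value is a mean of duplicate screens, expressed relative to the control with neither agent.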

SMILES | growth yield (40 h) [%] | growth yield (72 h) [%]
CO[C@H]1/C=C/O[C@@]2(C)Oc3c(C)c(O)c4c(c3C2=O)C2=NC3(CCN(CC(C)C)CC3)NC2=C(NC(=O)/C(C)=C\C=C\[C@H](C)[C@H](O)[C@@H](C)[C@@H](O)[C@@H](C)[C@H](OC(C)=O)[C@@H]1C)C4=O [Rifabutin] + CCCCNC(=O)OCC#CI [3-iodo-2-propynyl butylcarbamate (IPBC)] | 99.4 | 97.1 ± 8.4
CCc1cccc(CC)c1NC(=O)CN(CC(=O)O)CC(=O)O [Etifenin] + CCCCNC(=O)OCC#CI [3-iodo-2-propynyl butylcarbamate (IPBC)] | 87.7 ± 4.1 | 94.4 ± 2.3
CN1CCN(C(=O)OC2c3nccnc3C(=O)N2c2ccc(Cl)cn2)CC1 (stereo not drawn) [Zopiclone] + CCCCNC(=O)OCC#CI [3-iodo-2-propynyl butylcarbamate (IPBC)] | 91.8 ± 2.5 | 93 ± 1.4
COc1cccc(C2(O)CCCCC2CN(C)C)c1 (stereo not drawn) [Tramadol hydrochloride] + CCCCNC(=O)OCC#CI [3-iodo-2-propynyl butylcarbamate (IPBC)] | 87.5 ± 2.1 | 90.51 ± 0.73
CCOc1ccccc1OC(c1ccccc1)C1CNCCO1 (stereo not drawn) [Reboxetine mesylate] + CCCCNC(=O)OCC#CI [3-iodo-2-propynyl butylcarbamate (IPBC)] | 82.92 ± 0.32 | 90.61 ± 0.63
COc1c(N2C[C@@H]3CCCN[C@@H]3C2)c(F)cc2c(=O)c(C(=O)O)cn(C3CC3)c12 [Moxifloxacin] + CCCCNC(=O)OCC#CI [3-iodo-2-propynyl butylcarbamate (IPBC)] | 109 ± 2.7 | 105 ± 3.5
Nc1nc(O)c2ncn(CCC(CO)CO)c2n1 [Penciclovir] + CCCCNC(=O)OCC#CI [3-iodo-2-propynyl butylcarbamate (IPBC)] | 82.76 ± 0.48 | 95.6 ± 1.3
CC(=O)OCC1=C(C(=O)O)N2C(=O)[C@@H](NC(=O)Cc3cccs3)[C@H]2SC1 [Cephalothin sodium salt] + CCCCNC(=O)OCC#CI [3-iodo-2-propynyl butylcarbamate (IPBC)] | 91.7 ± 8.4 | 90.9 ± 7.9
COc1ccc(C[C@@H]2c3cc(OC)c(OC)cc3CC[N@+]2(C)CCC(=O)OCCCCCOC(=O)CC[N@@+]2(C)CCc3cc(OC)c(OC)cc3[C@H]2Cc2ccc(OC)c(OC)c2)cc1OC [Cisatracurium besylate] + CCCCNC(=O)OCC#CI [3-iodo-2-propynyl butylcarbamate (IPBC)] | 78.3 ± 2.1 | 85.9 ± 4.1
CCC(Cc1c(I)cc(I)c(N)c1I)C(=O)O (stereo not drawn) [Iopanoic acid] + CCCCNC(=O)OCC#CI [3-iodo-2-propynyl butylcarbamate (IPBC)] | 70.2 ± 2.5 | 88.3 ± 4.4
CC(N)C(O)c1ccccc1 (stereo not drawn) [Phenylpropanolamine hydrochloride] + CCCCNC(=O)OCC#CI [3-iodo-2-propynyl butylcarbamate (IPBC)] | 97.1 ± 7.5 | 101 ± 3.5
CCCCOc1ccc(C(=O)CCN2CCCCC2)cc1 [Dyclonine hydrochloride] + CCCCNC(=O)OCC#CI [3-iodo-2-propynyl butylcarbamate (IPBC)] | 75.4 ± 1.1 | 90.8 ± 1.5
CC[C@H](C)C(=O)O[C@H]1C[C@@H](C)C=C2C=C[C@H](C)[C@H](CC[C@@H]3C[C@@H](O)CC(=O)O3)[C@H]21 [Lovastatin] + CCCCNC(=O)OCC#CI [3-iodo-2-propynyl butylcarbamate (IPBC)] | 104 ± 4 | 103 ± 1.6
O=C(O)CN(CCN(CC(=O)O)CC(=O)O)CCN(CC(=O)O)CC(=O)O [Pentetic acid] + CCCCNC(=O)OCC#CI [3-iodo-2-propynyl butylcarbamate (IPBC)] | 18.7 ± 1.6 | 88.41 ± 0.73
CCCCOc1ccc(CC(=O)NO)cc1 [Bufexamac] + CCCCNC(=O)OCC#CI [3-iodo-2-propynyl butylcarbamate (IPBC)] | 99.59 ± 0.16 | 95.438 ± 1e-14
COCCCOc1cc(C[C@@H](C[C@H](N)[C@@H](O)C[C@H](C(=O)NCC(C)(C)C(N)=O)C(C)C)C(C)C)ccc1OC [Aliskiren hemifumarate] + CCCCNC(=O)OCC#CI [3-iodo-2-propynyl butylcarbamate (IPBC)] | 93.4 ± 5.1 | 99.1 ± 1.1
CCCNC(C)(C)COC(=O)c1ccccc1 [Meprylcaine hydrochloride] + CCCCNC(=O)OCC#CI [3-iodo-2-propynyl butylcarbamate (IPBC)] | 87.7 ± 7.6 | 91.8 ± 5.1
O=P(O)(O)C(O)(Cc1cccnc1)P(=O)(O)O [Risedronic acid monohydrate] + CCCCNC(=O)OCC#CI [3-iodo-2-propynyl butylcarbamate (IPBC)] | 88.8 ± 2.7 | 91.66 ± 0.42
Cc1ccc(N(CC2=NCCN2)c2cccc(O)c2)cc1 [Phentolamine hydrochloride] + CCCCNC(=O)OCC#CI [3-iodo-2-propynyl butylcarbamate (IPBC)] | 86.25 ± 0.79 | 97.64 ± 0.73
CCCCCC[C@H]1C(=O)O[C@H](C)[C@H](NC(=O)c2cccc(NC=O)c2O)C(=O)O[C@@H](C)[C@@H]1OC(=O)CC(C)C [Antimycin A] + CCCCNC(=O)OCC#CI [3-iodo-2-propynyl butylcarbamate (IPBC)] | 17.6 ± 1.1 | 42.9 ± 2.4
CC1=C(/C=C/C(C)=C/C=C/C(C)=C\C(=O)O)C(C)(C)CCC1 [Isotretinoin] + CCCCNC(=O)OCC#CI [3-iodo-2-propynyl butylcarbamate (IPBC)] | 83.5 | 105 ± 16
CC(=O)OC[C@H]1O[C@@H]([S-])[C@H](OC(C)=O)[C@@H](OC(C)=O)[C@@H]1OC(C)=O.CCP(CC)CC.[Au+] [Auranofin] + CCCCNC(=O)OCC#CI [3-iodo-2-propynyl butylcarbamate (IPBC)] | 23.2 ± 1.3 | 29.7 ± 2.4
N=C(N)c1ccc(OCCCCCOc2ccc(C(=N)N)cc2)cc1 [Pentamidine isethionate] + CCCCNC(=O)OCC#CI [3-iodo-2-propynyl butylcarbamate (IPBC)] | 2.7 ± 0.48 | 2.1 ± 0.42
O=C1c2ccccc2S(=O)(=O)N1CCCCN1CCN(c2ncccn2)CC1 [Ipsapirone] + CCCCNC(=O)OCC#CI [3-iodo-2-propynyl butylcarbamate (IPBC)] | 87.4 ± 4.8 | 90.7 ± 1.8
